The nature of test [1]: compounds binding Alexa647 anti-His antibody – biochemical, small-molecule microarray, 635 nm fluorescence, artefact control for SMM control protein annotation, primary screen (AID 1128).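 Note: score merges feature fluorescence with signal-to-noise for each printed compound spot.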 Particulars: higher = more signal.
The test system of test [2] is Human papillomavirus type 1a E7 protein (residues 1-88). The test is described as follows: HPV1a E7 small-molecule binders, primary screen, biochemical, small-molecule microarray, residues 1-88, 635 nm (AID 1129). Particulars: small-molecule microarray binding, fluorescence 635 nm; higher = more signal.
The target of test [3] is Focal adhesion kinase 1 (Homo sapiens) (UniProt Q05397). The test is described as follows: PTK2 protein binding on printed compound slides – biochemical, small-molecule microarray, 635/667 nm fluorescence, BSA, DTT, primary screen (AID 1130).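 Note: composite of spot emission at 667 nm and signal to noise over triplicate slides.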 Particulars: 635 nm fluorescence, higher = more signal.
Test [4] has as its system Fibrinogen (Alexa647-labelled). The test is described as follows: Alexa647-fibrinogen binding to printed small molecules – biochemical, small-molecule microarray, 635/667 nm fluorescence, artefact control for SMM control-protein annotation, profiling panel (AID 1131).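 Note: z-score merges 667 nm fluorescence with per-spot signal-to-noise over triplicate slides.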 Conditions: fibrinogen-A647 binding fluorescence, higher = more signal.
The target of test [5] is Follistatin (Homo sapiens) (UniProt P19883). Put plainly: FST protein binding to printed compounds – biochemical, small-molecule microarray, 635/667 nm fluorescence, primary screen (AID 1132). Conditions: 635 nm fluorescence, higher = more signal.
The target of test [6] is Fibroblast growth factor 2 (Homo sapiens) (UniProt P09038). The test is described as follows: basic fibroblast growth factor binding to printed compounds – biochemical, small-molecule microarray, 635/667 nm fluorescence, primary screen (AID 1133). Conditions: FGF2, fluorescence 635/667, higher = more signal.
A short description of test [7]: JC-1 mitochondrial potential readout, lung cancer cells – cell-based, A549, JC-1 fluorescence, basal, 24 h, 100 nL, profiling panel (AID 1138).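 Note: A549 lung adenocarcinoma cells under basal conditions with no added stimulus; test concentration not given here.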 Particulars: higher = more signal.
Another test has as its system Lefty1. The test is described as follows: Lefty1 protein binding to printed compounds – biochemical, small-molecule microarray, 635/667 nm fluorescence, primary screen (AID 1139). Conditions: fluorescence 635/667, higher = more signal.
The subject of test [8] is wheat germ agglutinin (Triticum aestivum), Alexa647-labelled. Put plainly: Alexa647-WGA lectin binding to printed small molecules – biochemical, small-molecule microarray, 635/667 nm fluorescence, artefact control for SMM control-protein annotation, profiling panel (AID 1140).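 Note: score merges 667 nm feature emission with signal to noise over triplicate slides.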 Conditions: WGA-A647 binding, 635 nm fluorescence, higher = more signal.
Test [9] has as its target Luciferin 4-monooxygenase (Photinus pyralis) (UniProt P08659). Put plainly: inhibition of purified Photinus pyralis luciferase – biochemical, luminescence, purified enzyme, 2006 set, primary screen (AID 1141).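 Note: cell-free assay with purified firefly luciferase at 100 ng per well in PBS; test concentration not given here.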 Particulars: purified firefly luciferase, SteadyGlo luminescence, 30 min; higher = more signal, called active from +8 up or from −8 down.
The subject of test [10] is Wnt5a (protein binding on small-molecule microarray). Put plainly: small molecules binding Wnt5a protein – biophysical, small-molecule microarray, 635/667 nm fluorescence, primary screen (AID 1142).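 Note: fluorescence read at 667 nm with signal to noise per printed feature.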 Conditions: 635 nm fluorescence, higher = more signal.
A short description of test [11]: ATP-based viability of Huh7 replicon cells – cell-based, CellTiter-Glo luminescence, basal, 48 h, cytotoxicity control for HCV replication inhibitor project, primary screen (AID 1143).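 Note: Huh7 hepatoma cells carrying a hepatitis C replication reporter with no stimulus; test concentration not given here.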 Conditions: higher = more signal, called active from +8 up or from −8 down. For orientation: In antiviral work, replicon cells carry a viral genome segment that copies itself.
A short description of test [12]: Pseudomonas biofilm growth suppression – PAO1 strain, BacTiter-Glo luminescence, LB-PBS, primary screen (AID 1144). Conditions: P. aeruginosa PAO1 biofilm, 12 h, higher = more signal.
The nature of test [13]: basal CRE-LacZ reporter activity in PC12 – cell-based, unstimulated, primary screen (AID 1145). Conditions: no forskolin, luminescence, 4.5 h, higher = more signal, called active from +8 up or from −8 down.
The nature of test [14]: forskolin-driven CRE-LacZ activity in PC12 – cell-based, CRE-LacZ reporter, forskolin-stimulated, primary screen (AID 1146).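 Note: PC12 cells with 6xCRE LacZ reporter stimulated by forskolin 10 µM; beta-galactosidase reporter signal reflecting CREB driven transcription.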 Particulars: luminescence, 4.5 h, higher = more signal, called active from +8 up or from −8 down.
For test [15], the target named is Streptavidin (Streptomyces avidinii) (UniProt P22629). The test is described as follows: compounds binding control protein streptavidin – biophysical, small-molecule microarray, 635/667 nm fluorescence, artefact control for SMM compound annotation, primary screen (AID 1147).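 Note: signal reflects streptavidin binding to arrayed compounds as a control protein.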 Conditions: higher = more signal.
Test [16] can be described thus: probe aInhba binding on compound microarray – biochemical, small-molecule microarray, 635/667 nm fluorescence, primary screen (AID 1148).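 Note: score merges 667nm spot fluorescence with signal-to-noise for antibody binding to printed compounds.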 Conditions: higher = more signal.
Test [17] has as its target Torsin-1A (Homo sapiens) (UniProt O14656). Put plainly: TOR1A wild-type binding on microarray – cell lysate, small-molecule microarray, lysate, 635/667 nm, primary screen (AID 1149). Particulars: COS7 hTOR1A-WT lysate, 635 nm fluorescence, higher = more signal.
Test [18] has the same target. The test is described as follows: torsin A mutant lysate binding on microarrays – cell lysate, small-molecule microarray, COS7 lysate, 635/667 nm fluorescence, primary screen (AID 1150).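 Note: score pools 667 nm emission and signal to noise measuring lysate protein binding.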 Particulars: COS7 hTOR1A mutant lysate, 635 nm fluorescence, higher = more signal.
Test [19] concerns Sonic hedgehog protein (Shh). Put plainly: Sonic hedgehog microarray binding compounds – biochemical, small-molecule microarray, 635/667 nm fluorescence, primary screen (AID 1151).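 Note: Shh protein binding to compounds spotted on small-molecule microarray slides; score combines spot fluorescence intensity with signal-to-noise across triplicate slides.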 Conditions: 635 nm fluorescence, higher = more signal.

The structures appear in SMILES notation. The source made the active and inactive calls. Unless noted, the rule behind the calls is not given here.

Chain of Luciferin 4-monooxygenase (Photinus pyralis) (P08659 whole entry, looked up): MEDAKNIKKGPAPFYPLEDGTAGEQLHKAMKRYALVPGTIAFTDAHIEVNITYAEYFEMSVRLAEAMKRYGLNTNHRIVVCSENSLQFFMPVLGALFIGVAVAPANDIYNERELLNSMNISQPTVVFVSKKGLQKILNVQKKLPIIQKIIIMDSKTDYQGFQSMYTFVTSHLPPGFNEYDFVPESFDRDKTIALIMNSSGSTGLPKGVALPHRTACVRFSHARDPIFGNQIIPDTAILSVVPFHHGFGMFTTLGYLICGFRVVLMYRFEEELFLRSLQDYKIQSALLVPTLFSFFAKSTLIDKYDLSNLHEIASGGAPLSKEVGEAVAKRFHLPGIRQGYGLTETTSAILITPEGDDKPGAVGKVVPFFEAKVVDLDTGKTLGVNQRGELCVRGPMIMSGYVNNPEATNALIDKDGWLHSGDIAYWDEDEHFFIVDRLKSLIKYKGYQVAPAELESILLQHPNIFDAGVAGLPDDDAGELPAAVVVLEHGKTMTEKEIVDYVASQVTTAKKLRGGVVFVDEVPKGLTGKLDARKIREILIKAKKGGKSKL
Chain of Torsin-1A (Homo sapiens) (O14656 whole entry, looked up): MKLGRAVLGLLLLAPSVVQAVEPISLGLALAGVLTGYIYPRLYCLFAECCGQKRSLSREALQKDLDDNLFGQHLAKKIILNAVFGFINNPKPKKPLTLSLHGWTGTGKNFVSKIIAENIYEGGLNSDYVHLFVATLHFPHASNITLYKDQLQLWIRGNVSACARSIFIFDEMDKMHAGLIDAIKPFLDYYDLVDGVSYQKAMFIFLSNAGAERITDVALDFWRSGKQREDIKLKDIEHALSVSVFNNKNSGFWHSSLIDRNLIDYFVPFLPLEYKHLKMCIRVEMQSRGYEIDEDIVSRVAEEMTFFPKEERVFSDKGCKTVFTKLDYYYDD
Chain of Follistatin (Homo sapiens) (P19883 whole entry, looked up): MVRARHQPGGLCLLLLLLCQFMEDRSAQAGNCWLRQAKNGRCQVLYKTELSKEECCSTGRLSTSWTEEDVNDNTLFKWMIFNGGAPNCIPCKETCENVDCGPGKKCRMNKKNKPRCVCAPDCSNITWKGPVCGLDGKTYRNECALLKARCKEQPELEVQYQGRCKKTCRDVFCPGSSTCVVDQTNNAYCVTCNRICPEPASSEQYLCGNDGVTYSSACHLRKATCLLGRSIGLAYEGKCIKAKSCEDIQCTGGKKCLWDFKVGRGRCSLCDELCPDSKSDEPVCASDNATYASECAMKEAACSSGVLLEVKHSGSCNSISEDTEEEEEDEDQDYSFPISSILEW
Chain of Focal adhesion kinase 1 (Homo sapiens) (Q05397 whole entry, looked up): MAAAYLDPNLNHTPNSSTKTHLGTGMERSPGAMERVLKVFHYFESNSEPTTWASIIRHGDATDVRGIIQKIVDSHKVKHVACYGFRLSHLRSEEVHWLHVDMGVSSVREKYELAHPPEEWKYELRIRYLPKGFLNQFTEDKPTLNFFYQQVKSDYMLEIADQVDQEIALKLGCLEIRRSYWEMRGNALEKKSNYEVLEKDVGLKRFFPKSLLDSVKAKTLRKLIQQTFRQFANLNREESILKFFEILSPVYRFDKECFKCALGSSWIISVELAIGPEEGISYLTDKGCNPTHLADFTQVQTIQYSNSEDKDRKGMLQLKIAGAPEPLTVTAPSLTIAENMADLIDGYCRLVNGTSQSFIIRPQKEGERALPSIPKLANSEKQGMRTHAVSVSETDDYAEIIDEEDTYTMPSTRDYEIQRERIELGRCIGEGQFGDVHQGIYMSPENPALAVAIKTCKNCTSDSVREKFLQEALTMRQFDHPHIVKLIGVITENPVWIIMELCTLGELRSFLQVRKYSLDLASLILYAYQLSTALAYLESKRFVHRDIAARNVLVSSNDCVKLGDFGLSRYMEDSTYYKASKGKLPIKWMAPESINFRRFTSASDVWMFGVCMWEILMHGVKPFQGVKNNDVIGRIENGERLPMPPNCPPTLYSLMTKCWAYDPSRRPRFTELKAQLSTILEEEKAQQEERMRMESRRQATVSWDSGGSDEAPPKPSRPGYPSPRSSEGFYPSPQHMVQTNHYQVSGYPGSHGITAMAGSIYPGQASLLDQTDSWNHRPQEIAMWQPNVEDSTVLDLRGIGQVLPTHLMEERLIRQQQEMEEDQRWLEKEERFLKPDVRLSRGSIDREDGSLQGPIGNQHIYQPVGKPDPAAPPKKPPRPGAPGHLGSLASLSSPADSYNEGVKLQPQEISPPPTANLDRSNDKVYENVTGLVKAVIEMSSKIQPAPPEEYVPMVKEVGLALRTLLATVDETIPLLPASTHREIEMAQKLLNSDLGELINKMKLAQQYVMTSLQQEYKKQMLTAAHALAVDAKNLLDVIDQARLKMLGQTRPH
Chain of Fibroblast growth factor 2 (Homo sapiens) (P09038 whole entry, looked up): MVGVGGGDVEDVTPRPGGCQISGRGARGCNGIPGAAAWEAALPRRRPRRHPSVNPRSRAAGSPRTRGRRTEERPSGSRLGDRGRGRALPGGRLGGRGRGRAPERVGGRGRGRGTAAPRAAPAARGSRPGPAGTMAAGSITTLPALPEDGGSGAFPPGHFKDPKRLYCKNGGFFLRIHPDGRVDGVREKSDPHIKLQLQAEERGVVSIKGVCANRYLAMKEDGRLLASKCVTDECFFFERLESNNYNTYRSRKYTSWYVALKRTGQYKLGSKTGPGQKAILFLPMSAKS
Chain of Streptavidin (Streptomyces avidinii) (P22629 whole entry, looked up): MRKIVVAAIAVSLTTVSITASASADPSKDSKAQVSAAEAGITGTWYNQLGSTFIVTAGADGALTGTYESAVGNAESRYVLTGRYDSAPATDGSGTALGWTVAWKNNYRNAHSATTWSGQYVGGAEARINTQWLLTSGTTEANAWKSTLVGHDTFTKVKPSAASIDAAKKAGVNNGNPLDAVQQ

`CCCCN1CC=CC23O[C@@H]4C=CCOC(=O)[C@@H]4[C@H]2C(=O)N(CCO)[C@@H]3C1=O` (stereo not given in full): the composite z-score in test [1] is -0.211; in test [2], -0.629; in test [3], -0.681; in test [4], -0.717; in [5], -1.06; in test [6] it was -1.39. In addition, the composite z-score is -1.45 in the test on Lefty1; -1.29 in test [8]; -0.477 in test [10]; -0.94 in [15]; 0.059 in [16]; 0.0805 with Torsin-1A (Homo sapiens) [17]. In addition, the composite z-score with Torsin-1A (Homo sapiens) [18] is -0.243; in test [19] it was -0.858. Also, the z-score was 0.0309 in [7]; 0.0308 (inactive) in test [9]; -0.238 (inactive) in test [11]; 1.1 (inactive) in [12]; 0.0605 (inactive) in test [13]; 0.113 (inactive) in test [14].
In the case of `[N-]=[N+]=NCc1ccccc1C[C@@]1(C(=O)O)N=C(c2ccc(OCCCO)cc2)O[C@@H]1c1ccccc1CN=[N+]=[N-]`, the composite z-score in test [1] is 0.705; in test [2] it was 1.17; in test [3] it was -0.0333; in test [4] it was 0.989; in test [5], 1.02; in test [6] it was 0.679. Also, the composite z-score with Lefty1 is 0.594; in test [8], 0.51; in test [10], 0.561; in [15], 0.465; in [16] it was 0.353; with Torsin-1A (Homo sapiens) [17], 1.28. Also, the values for the composite z-score (with Torsin-1A (Homo sapiens) [18]; in [19]) were 0.171 and 0.447, respectively. Besides, the z-score in test [7] was -0.253; in test [9], -0.593 (inactive); in [11], -1.96 (inactive); in test [12], -0.595 (inactive); in test [13], -0.996 (inactive); in test [14], -1.4 (inactive).
Regarding `CCCCC(=C=CC[C@@H](O)c1cccc(OCCO)c1)CCO`, the composite z-score in test [1] is -0.378; in test [2], -0.437; in [3], -0.0962; in test [4], 0.449; in test [5], 0.242; in test [6] it was 0.154. Moreover, the composite z-score in the test with Lefty1 is 0.448; in [8], 0.771; in [10], 0.0999; in [15], 1.42; in test [16], -0.188; in the test with Torsin-1A (Homo sapiens) [17], -1.33. Further, the composite z-score with Torsin-1A (Homo sapiens) [18] was -0.828; in test [19] it was 0.364. Also, the z-score in [7] was 0.613; in test [9], -0.656 (inactive); in [11], -0.562 (inactive); in test [12] it was -0.564 (inactive); in test [13], 3.5 (inactive); in test [14], -0.468 (inactive).

Values taken from PubChem BioAssay.
